# Data taken from PubChem BioAssay.
# Activity calls are given as the source filed them. Unless noted, the rule behind the calls is not given here.
# Tests used:
# [1] = tested on: Wnt5a (protein binding on small-molecule microarray); assay: small molecules binding Wnt5a protein – biophysical, small-molecule microarray, 635/667 nm fluorescence, primary screen (AID 1142); conditions: 635 nm fluorescence, higher = more signal;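 note: fluorescence read at 667 nm with signal to noise per printed feature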
# [2] = ATP-based viability of Huh7 replicon cells – cell-based, CellTiter-Glo luminescence, basal, 48 h, cytotoxicity control for HCV replication inhibitor project, primary screen (AID 1143); conditions: higher = more signal, called active from +8 up or from −8 down;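 note: Huh7 hepatoma cells carrying a hepatitis C replication reporter with no stimulus; test concentration not given here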
# [3] = Pseudomonas biofilm growth suppression – PAO1 strain, BacTiter-Glo luminescence, LB-PBS, primary screen (AID 1144); conditions: P. aeruginosa PAO1 biofilm, 12 h, higher = more signal
# [4] = basal CRE-LacZ reporter activity in PC12 – cell-based, unstimulated, primary screen (AID 1145); conditions: no forskolin, luminescence, 4.5 h, higher = more signal, called active from +8 up or from −8 down
# [5] = forskolin-driven CRE-LacZ activity in PC12 – cell-based, CRE-LacZ reporter, forskolin-stimulated, primary screen (AID 1146); conditions: luminescence, 4.5 h, higher = more signal, called active from +8 up or from −8 down;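 note: PC12 cells with 6xCRE LacZ reporter stimulated by forskolin 10 µM; beta-galactosidase reporter signal reflecting CREB driven transcription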
# [6] = biological target: Streptavidin (Streptomyces avidinii) (UniProt P22629); assay: compounds binding control protein streptavidin – biophysical, small-molecule microarray, 635/667 nm fluorescence, artefact control for SMM compound annotation, primary screen (AID 1147); conditions: higher = more signal;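 note: signal reflects streptavidin binding to arrayed compounds as a control protein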
# Streptavidin (Streptomyces avidinii), sequence (P22629 whole entry, looked up): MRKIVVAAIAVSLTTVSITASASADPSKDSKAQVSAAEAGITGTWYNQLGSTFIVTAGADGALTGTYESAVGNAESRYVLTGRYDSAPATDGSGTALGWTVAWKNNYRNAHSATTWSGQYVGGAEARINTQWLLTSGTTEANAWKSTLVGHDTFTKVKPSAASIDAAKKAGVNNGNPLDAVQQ
# [7] = probe aInhba binding on compound microarray – biochemical, small-molecule microarray, 635/667 nm fluorescence, primary screen (AID 1148); conditions: higher = more signal;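 note: score merges 667nm spot fluorescence with signal-to-noise for antibody binding to printed compounds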
# [8] = biological target: Torsin-1A (Homo sapiens) (UniProt O14656); assay: TOR1A wild-type binding on microarray – cell lysate, small-molecule microarray, lysate, 635/667 nm, primary screen (AID 1149); conditions: COS7 hTOR1A-WT lysate, 635 nm fluorescence, higher = more signal
# Torsin-1A (Homo sapiens), sequence (O14656 whole entry, looked up): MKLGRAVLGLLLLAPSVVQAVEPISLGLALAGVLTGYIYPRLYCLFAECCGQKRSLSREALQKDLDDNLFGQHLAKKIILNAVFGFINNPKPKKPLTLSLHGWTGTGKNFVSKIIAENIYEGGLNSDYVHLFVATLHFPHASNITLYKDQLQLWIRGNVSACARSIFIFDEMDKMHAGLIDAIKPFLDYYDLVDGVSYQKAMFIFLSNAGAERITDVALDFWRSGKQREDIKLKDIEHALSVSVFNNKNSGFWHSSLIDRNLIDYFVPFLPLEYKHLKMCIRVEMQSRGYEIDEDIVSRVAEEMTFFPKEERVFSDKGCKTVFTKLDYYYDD
# [9] = biological target: Torsin-1A (Homo sapiens) (UniProt O14656); assay: torsin A mutant lysate binding on microarrays – cell lysate, small-molecule microarray, COS7 lysate, 635/667 nm fluorescence, primary screen (AID 1150); conditions: COS7 hTOR1A mutant lysate, 635 nm fluorescence, higher = more signal;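 note: score pools 667 nm emission and signal to noise measuring lysate protein binding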
# [10] = tested on: Sonic hedgehog protein (Shh); assay: Sonic hedgehog microarray binding compounds – biochemical, small-molecule microarray, 635/667 nm fluorescence, primary screen (AID 1151); conditions: 635 nm fluorescence, higher = more signal;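 note: Shh protein binding to compounds spotted on small-molecule microarray slides; score combines spot fluorescence intensity with signal-to-noise across triplicate slides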
# [11] = optical density shifts of acrAB sulA E. coli – strain DRC41, OD650, 48 h, E. coli filamentation inducer project, primary screen (AID 1152); conditions: higher = more signal, called active from +8 up or from −8 down;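 note: E. coli MC1000 strain DRC41 lacking acrAB efflux pump and sulA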
# [12] = probe aLefty1 binding on compound microarray – biochemical, small-molecule microarray, 635/667 nm fluorescence, primary screen (AID 1153); conditions: higher = more signal;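 note: score merges spot fluorescence with signal-to-noise ratio from the scanned slide images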
# [13] = plasmodial surface anion channel blockers, osmotic lysis – cell-based, P. falciparum Indochina, OD700, 1 h, primary screen (AID 1154); conditions: P. falciparum Indochina infected RBC osmotic lysis, higher = more signal, called active from +8 up or from −8 down
# [14] = plasmodial surface anion channel blockers, osmotic lysis – cell-based, P. falciparum Indochina, OD700, 2 h, primary screen (AID 1155);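 note: lysis reports solute entry through the parasite surface anion channel PSAC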; conditions: P. falciparum Indochina infected erythrocytes, higher = more signal, called active from +8 up or from −8 down
# [15] = changes in parasitized red cell lysis, either direction – P. falciparum Indochina, OD700, 3 h, PSAC antagonist project, primary screen (AID 1156); conditions: P. falciparum-infected erythrocytes, osmotic lysis, higher = more signal, called active from +8 up or from −8 down
# [16] = plasmodial surface anion channel blockers, osmotic lysis – cell-based, P. falciparum Indochina, OD700, 18 h, primary screen (AID 1157); conditions: P. falciparum Indochina infected erythrocytes, osmotic lysis OD700, 18 h; higher = more signal, called active from +8 up or from −8 down
# [17] = S6 kinase pathway phospho-S6 level changes – cell-based, A549, cytoblot, luminescence, serum-stimulated, primary screen (AID 1158); conditions: 5 h, higher = more signal;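 note: serum-stimulated A549 lung adenocarcinoma cells; signal is phosphorylated S6 detected by cytoblot immunostaining with HRP secondary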
# [18] = biological target: NADPH oxidase 2 (Homo sapiens) (UniProt P04839); assay: compounds shifting NOX2 Amplex Red fluorescence – cell-based, HEK293-NOX2, PMA-stimulated, NOX inhibitor project, primary screen (AID 1159); conditions: 45 min, higher = more signal, called active from +8 up or from −8 down; note: test concentration not given here
# NADPH oxidase 2 (Homo sapiens), sequence (P04839 whole entry, looked up): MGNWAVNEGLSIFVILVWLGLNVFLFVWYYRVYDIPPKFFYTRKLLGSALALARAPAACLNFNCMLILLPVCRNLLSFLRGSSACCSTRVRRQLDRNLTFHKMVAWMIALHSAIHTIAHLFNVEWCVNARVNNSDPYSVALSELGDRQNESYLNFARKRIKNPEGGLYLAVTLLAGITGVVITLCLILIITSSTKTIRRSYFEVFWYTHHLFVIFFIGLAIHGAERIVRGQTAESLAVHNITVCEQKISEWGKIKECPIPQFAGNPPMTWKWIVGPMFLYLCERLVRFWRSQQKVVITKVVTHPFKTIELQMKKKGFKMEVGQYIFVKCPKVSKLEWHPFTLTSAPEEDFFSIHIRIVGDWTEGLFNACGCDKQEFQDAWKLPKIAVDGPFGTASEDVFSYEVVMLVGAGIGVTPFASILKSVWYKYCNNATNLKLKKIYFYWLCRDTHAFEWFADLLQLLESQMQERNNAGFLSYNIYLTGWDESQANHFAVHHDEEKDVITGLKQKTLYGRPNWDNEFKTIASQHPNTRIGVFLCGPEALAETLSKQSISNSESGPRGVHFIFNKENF
# [19] = biological target: NADPH oxidase 4 (Homo sapiens) (UniProt Q9NPH5); assay: compounds shifting NOX4 Amplex Red fluorescence – cell-based, HEK293-NOX4, tetracycline-induced, NOX inhibitor project, primary screen (AID 1160); conditions: HEK293-NOX4, Amplex Red H2O2 fluorescence, 45 min; higher = more signal, called active from +8 up or from −8 down
# NADPH oxidase 4 (Homo sapiens), sequence (Q9NPH5 whole entry, looked up): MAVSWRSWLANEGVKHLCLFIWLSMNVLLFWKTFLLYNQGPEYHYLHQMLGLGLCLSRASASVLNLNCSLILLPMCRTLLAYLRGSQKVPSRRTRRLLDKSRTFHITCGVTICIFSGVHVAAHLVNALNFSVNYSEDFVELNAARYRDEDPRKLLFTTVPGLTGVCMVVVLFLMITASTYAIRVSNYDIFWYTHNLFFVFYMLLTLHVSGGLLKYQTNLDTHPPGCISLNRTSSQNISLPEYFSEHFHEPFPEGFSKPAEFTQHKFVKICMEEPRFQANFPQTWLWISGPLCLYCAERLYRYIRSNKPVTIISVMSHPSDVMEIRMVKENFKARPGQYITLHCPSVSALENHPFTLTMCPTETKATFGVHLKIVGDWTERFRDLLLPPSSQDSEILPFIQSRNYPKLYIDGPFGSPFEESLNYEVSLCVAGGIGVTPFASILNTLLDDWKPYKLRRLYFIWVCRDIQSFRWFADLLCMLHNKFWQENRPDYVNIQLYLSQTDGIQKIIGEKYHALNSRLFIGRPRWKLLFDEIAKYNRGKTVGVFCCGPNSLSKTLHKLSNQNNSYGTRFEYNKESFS
# [20] = biological target: NADPH oxidase 5 (Homo sapiens) (UniProt Q96PH1); assay: compounds shifting NOX5 Amplex Red fluorescence – cell-based, HEK293-NOX5, NOX inhibitor project, primary screen (AID 1161); conditions: HEK293-NOX5, ionomycin, 45 min, higher = more signal
# NADPH oxidase 5 (Homo sapiens), sequence (Q96PH1 whole entry, looked up): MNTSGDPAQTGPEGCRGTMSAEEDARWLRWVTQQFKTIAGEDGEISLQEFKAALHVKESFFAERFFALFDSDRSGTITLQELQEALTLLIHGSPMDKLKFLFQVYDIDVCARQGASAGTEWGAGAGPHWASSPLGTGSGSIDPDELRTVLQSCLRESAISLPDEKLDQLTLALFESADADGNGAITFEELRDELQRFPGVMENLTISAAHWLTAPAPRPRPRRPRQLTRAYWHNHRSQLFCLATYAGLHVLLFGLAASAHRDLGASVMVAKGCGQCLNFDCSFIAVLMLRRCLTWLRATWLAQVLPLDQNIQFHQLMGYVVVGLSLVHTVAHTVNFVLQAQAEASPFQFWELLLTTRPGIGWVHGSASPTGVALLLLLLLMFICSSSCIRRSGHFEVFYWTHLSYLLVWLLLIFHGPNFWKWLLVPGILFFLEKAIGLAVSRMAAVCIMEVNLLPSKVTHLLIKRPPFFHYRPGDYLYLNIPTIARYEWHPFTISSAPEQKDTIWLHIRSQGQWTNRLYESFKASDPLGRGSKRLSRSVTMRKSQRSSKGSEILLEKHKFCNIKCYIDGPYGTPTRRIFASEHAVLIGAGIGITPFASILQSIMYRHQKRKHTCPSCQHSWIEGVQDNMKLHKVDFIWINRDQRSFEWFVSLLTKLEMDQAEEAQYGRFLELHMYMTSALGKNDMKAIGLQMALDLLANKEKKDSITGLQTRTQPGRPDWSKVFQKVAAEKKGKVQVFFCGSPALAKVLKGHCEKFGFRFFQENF
Structure (SMILES),composite z-score [1],z-score [2],z-score [3],z-score [4],z-score [5],composite z-score [6],composite z-score [7],composite z-score [8],composite z-score [9],composite z-score [10],z-score [11],composite z-score [12],z-score [13],z-score [14],z-score [15],z-score [16],z-score [17],z-score [18],z-score [19],z-score [20]
CCCCC=C[C@@H](NC(=O)c1ccc(-c2ccccc2)cc1)c1ccccc1,-0.0312,-1.76 (inactive),-0.00961 (inactive),0.197 (inactive),-0.013 (inactive),1.18,0.319,0.58,0.871,-0.181,-1.63 (inactive),0.258,2.54 (inactive),0.631 (inactive),-0.309 (inactive),0.862 (inactive),0.0893,-0.473 (inactive),-1.12 (inactive),1.46
COc1ccc(CN(C2=CC[C@@]3(C(N)=O)C(=O)C(Cl)=C(Cl)C(=O)[C@@]3(C#N)C2)S(=O)(=O)c2ccc(Br)cc2)cc1,-0.0312,-3.6 (inactive),-0.897 (inactive),33.6 (active),119 (active),0.62,-0.0006,0.385,0.448,-0.245,1.3 (inactive),-0.0042,5.11 (inactive),-1.24 (inactive),-1.94 (inactive),-2.3 (inactive),0.881,1.76 (inactive),-0.275 (inactive),0.362
O=c1n(-c2ccccc2)c(=O)n2n1CC(COc1ccccc1)=C([C@H](O)CCc1ccccc1)[C@@H]2CO,-0.0748,-2.16 (inactive),-0.496 (inactive),1.49 (inactive),-0.373 (inactive),-0.275,-0.0618,0.8,-0.119,0.426,2.63 (inactive),-0.315,16.8 (active),0.497 (inactive),0.076 (inactive),-1.51 (inactive),1.02,-0.878 (inactive),-0.265 (inactive),-0.682
CCCCCCCCCCC(O)C1C=CC2C(=O)N(C)C(=O)C2N1NC(=O)OC(C)(C)C (stereo not given),-0.121,-3.15 (inactive),0.918 (inactive),0.632 (inactive),0.584 (inactive),0.548,0.0198,-0.436,0.0812,-0.813,-3.07 (inactive),-0.239,8.95 (active),2.45 (inactive),-1.28 (inactive),1.81 (inactive),-1.36,-0.67 (inactive),-7.78 (inactive),-3.78
COc1cc2c(cc1OC)CN(C(=O)[C@@H]1[C@H]3C(=O)O[C@H](c4ccccc4)[C@H](c4ccccc4)N3[C@H](c3ccc(OCCO)cc3)[C@@]13C(=O)Nc1ccccc13)CC2,0.758,-1.06 (inactive),-1.46 (inactive),0.829 (inactive),-0.437 (inactive),0.607,0.188,1.06,0.858,1.93,0.547 (inactive),0.534,5.29 (inactive),2.11 (inactive),1.06 (inactive),0.956 (inactive),-0.0621,0.799 (inactive),0.837 (inactive),1.03
O=C1O[C@H](c2ccccc2)[C@H](c2ccccc2)N2[C@H]1[C@@H](C(=O)Nc1nc3ccccc3s1)[C@]1(C(=O)Nc3ccc(C#CC4(O)CCCCCC4)cc31)[C@H]2c1ccccc1OCCO,0.731,-4.43 (inactive),0.0608 (inactive),0.346 (inactive),0.0053 (inactive),0.612,0.27,0.602,0.597,1.32,-0.569 (inactive),0.966,2.83 (inactive),3.35 (inactive),0.602 (inactive),1.56 (inactive),0.164,1.29 (inactive),0.578 (inactive),1.5
CC1=C[C@@]2(CO)C(=O)[C@]3(CO3)[C@@H]1[C@H]1[C@]2(C)C=C(CO)C(=O)[C@]12CO2,0.129,-0.0354 (inactive),-0.108 (inactive),0.314 (inactive),1.51 (inactive),0.006,-0.103,0.145,0.171,0.265,0.806 (inactive),-0.148,0.0442 (inactive),0.446 (inactive),0.429 (inactive),0.156 (inactive),-0.0631,-0.35 (inactive),-1.07 (inactive),-1.14
CCOc1cc(C(O)C2C=CC3C(=O)N(c4ccccc4)C(=O)C3N2Nc2ccc(C#N)cc2)ccc1O (stereo not given),-0.162,0.423 (inactive),-0.485 (inactive),-0.525 (inactive),0.201 (inactive),0.999,0.288,0.258,0.115,-0.373,-1.17 (inactive),0.302,16.3 (active),2.72 (inactive),0.743 (inactive),1.27 (inactive),-1.03,-2.87 (inactive),-5.02 (inactive),-4.31
COc1ccc([Si](C)(C)[C@@H]2[C@@H](CC(=O)N3Cc4ccccc4C[C@H]3CO)O[C@]3(C(=O)N(C)c4ccccc43)[C@H]2C)cc1,0.269,-7.08 (inactive),-1.58 (inactive),10.2 (active),-1.92 (inactive),1.64,0.189,0.783,0.741,2.03,-0.883 (inactive),0.503,11.8 (active),2.87 (inactive),0.368 (inactive),1.21 (inactive),0.884,-0.11 (inactive),0.00429 (inactive),-1.7
